Measurements taken from PubChem BioAssay (NCI).
Compounds without any hit were thinned out: in the full panel of roughly 79,000, 15% have a hit. Values without a mark were called inactive. Calls of active or inactive are those of the source. No stated cut-off is given here; in the data, active means growth inhibition above about 70%; inactive means the rest.

What was measured:
[1] = NCI Yeast Anticancer Drug Screen. Data for the rad50 strain (AID 155);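 further: 0% = growth of vehicle-only cultures of the same strain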; conditions: S. cerevisiae rad50 strain growth inhibition, active compounds read high
How it was run: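 Growth of the mutant yeast was measured after compound exposure and referenced to vehicle-treated cultures.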

[2] = NCI Yeast Anticancer Drug Screen. Data for the mec2-1 strain (AID 157); conditions: S. cerevisiae mec2-1 strain, active compounds read high
How it was run: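 Mutant yeast (mec2-1) grown with compound; growth inhibition relative to vehicle control reported.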

[3] = NCI Yeast Anticancer Drug Screen. Data for the sgs1 mgt1 strain (AID 161);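 further: 0% = growth of cultures given vehicle only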; conditions: S. cerevisiae sgs1 mgt1 strain, active compounds read high
How it was run: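 Percent growth inhibition was derived by comparing compound-exposed mutant yeast with vehicle-exposed cultures. The strain carries alterations in DNA damage repair.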

[4] = NCI Yeast Anticancer Drug Screen. Data for the cln2 rad14 strain (AID 165);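 further: 0% = growth equal to vehicle treated cultures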; conditions: S. cerevisiae cln2 rad14 strain, active compounds read high
How it was run: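 Readout is yeast growth inhibition versus vehicle-treated controls, using a strain with cln2 and rad14 alterations exposed to compound.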

[5] = NCI Yeast Anticancer Drug Screen. Data for the bub3 strain (AID 167); conditions: S. cerevisiae bub3 mutant strain, active compounds read high
How it was run: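 Whole-cell yeast assay. The mutant strain was incubated with compounds, and growth inhibition was determined by comparison with vehicle-treated cells.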

[6] = NCI Yeast Anticancer Drug Screen. Data for the mlh1 rad18 strain (AID 175); conditions: S. cerevisiae mlh1 rad18 strain growth inhibition, active compounds read high
How it was run: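 Genetically defined yeast (DNA repair-deficient) exposed to compounds; growth inhibition determined relative to vehicle.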

[7] = at 5.0 µM (retest, dose inferred, filed as 0.5)
[8] = at 50.0 µM (retest, dose inferred, filed as 5.0)

| SMILES | growth inhibition [1, 7] | growth inhibition [1, 8] | growth inhibition ([1]; at 50.0 µM) | growth inhibition [2, 7] | growth inhibition [2, 8] | growth inhibition ([2]; at 50.0 µM) | growth inhibition [3, 7] | growth inhibition [3, 8] | growth inhibition ([3]; at 50.0 µM) | growth inhibition [4, 7] | growth inhibition [4, 8] | growth inhibition ([4]; at 50.0 µM) | growth inhibition [5, 7] | growth inhibition [5, 8] | growth inhibition ([5]; at 50.0 µM) | growth inhibition [6, 7] | growth inhibition [6, 8] | growth inhibition ([6]; at 50.0 µM) |
| --- | --- | --- | --- | --- | --- | --- | --- | --- | --- | --- | --- | --- | --- | --- | --- | --- | --- | --- |
| O=C1C=C(O)c2cc(Br)ccc2C1=O.[Ag] | 99% (active) | 99% (active) | 99.6% (active) | 100% (active) | 99% (active) | 99.5% (active) | 100% (active) | 99% (active) | 99.7% (active) | 99% (active) | 99% (active) | 99.5% (active) | 100% (active) | 99% (active) | 99.7% (active) | 99% (active) | 99% (active) | 99.1% (active) |
| O=S(=O)(CC(Br)Br)c1ccccc1 | 13% | 99% (active) | 99.5% (active) | 18% | 100% (active) | 98.5% (active) | 3% | 99% (active) | 41% | 7% | 99% (active) | 74.8% (active) | 34% | 99% (active) | 99.5% (active) | 11% | 99% (active) | 30.9% |
| c1cc2c(cc1CCCCCCCCCCc1ccc3c(c1)CCC3)CCC2 | -4% | -5% | 2.75% | -13% | -8% | 3.85% | 9% | 2% | 3.3% | -4% | 0% | 79.8% (active) | -6% | -2% | 2.95% | -2% | -38% | 10.6% |
| Cc1c(C)c(C)c(C(=O)c2ccccc2C(=O)NCCSC(C)(C)C)c(C)c1C | 42% | 49% | 82.6% (active) | 45% | 60% | 67.6% | -15% | -31% | 83.3% (active) | 53% | 41% | 76.6% (active) | 44% | 33% | 82.4% (active) | 47% | 55% | 84.3% (active) |
| CNc1ccc([N+](=O)[O-])cc1 | -4% | 13% | 43% | 1% | 9% | 12.8% | -1% | 11% | -5.2% | 2% | 1% | 22.9% | -1% | 14% | 31.1% | 0% | 19% | 10.3% |
| COC1=C(NC(C)=O)C(=O)c2nc(-c3nc(C(=O)O)c(C)c(-c4ccc(OC)c(OC)c4O)c3N)ccc2C1=O | 59% | 93% (active) | 78.4% (active) | 28% | 79% (active) | 69.7% | 43% | 92% (active) | 68.7% | 38% | 90% (active) | 57.1% | 15% | 70% (active) | 55.8% | 48% | 89% (active) | 87% (active) |
| CCCCCCCCCCCCC1N=C(N)N2CCCC2=C1C(=O)OC (configuration not stated) | 82% (active) | 99% (active) | 89.2% (active) | 99% (active) | 99% (active) | 91.5% (active) | 69% | 99% (active) | 87.4% (active) | 100% (active) | 99% (active) | 90.5% (active) | 99% (active) | 99% (active) | 90.4% (active) | 99% (active) | 99% (active) | 84.7% (active) |
| O=C(O)c1ccc(Br)cc1C(=O)c1ccccc1 | -18% | -15% | 1.15% | -19% | 10% | 9.45% | -2% | 1% | -3.3% | 31% | -38% | 11.8% | 8% | -18% | 6.35% | -11% | 6% | -20.4% |
| CCOc1ccc(/C=C2\NC(=S)N(/C=C3\C(=O)Oc4ccccc4C3=O)C2=O)cc1 | 77% (active) | 91% (active) | -16.1% | 6% | 71% (active) | -28.6% | -30% | 58% | 0.45% | -14% | 70% (active) | -39.2% | -31% | 76% (active) | -23.9% | 11% | 94% (active) | -8.6% |
